High-throughput results: PubChem, National Center for Advancing Translational Sciences (NCATS)
A selection: hits, their analogues and other compounds. The true share with any hit is near 2.4%.
D2 ag-1: activates the human D2 dopamine receptor; activation, % at 2 µM; 340,000 tested, 0.53% active; P14416; HEK293 T-REx D2 cells, calcium flux agonist mode;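 active means activation over 3 SD above normal in the single-dose calcium agonist read, cut at about 30% in these data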; further: 0% is about no effect
Target sequence (P14416 whole entry, looked up): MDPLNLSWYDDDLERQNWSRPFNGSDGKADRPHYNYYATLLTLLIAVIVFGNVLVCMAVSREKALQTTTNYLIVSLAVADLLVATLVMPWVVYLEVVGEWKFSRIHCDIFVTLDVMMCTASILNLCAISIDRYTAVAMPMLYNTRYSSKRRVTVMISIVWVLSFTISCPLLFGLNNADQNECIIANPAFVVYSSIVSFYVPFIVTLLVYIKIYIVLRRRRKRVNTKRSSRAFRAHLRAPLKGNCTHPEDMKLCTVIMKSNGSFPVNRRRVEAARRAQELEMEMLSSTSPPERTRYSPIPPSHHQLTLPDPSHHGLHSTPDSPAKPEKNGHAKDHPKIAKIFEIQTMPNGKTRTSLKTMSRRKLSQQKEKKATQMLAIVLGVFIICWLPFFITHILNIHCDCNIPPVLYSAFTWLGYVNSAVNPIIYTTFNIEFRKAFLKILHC
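In this primary screen, compounds producing a positive calcium signal within 180 s of addition to tetracycline-induced, force-coupled HEK293 Trex D2 cells are flagged; cells are dye-loaded with a no-wash calcium kit beforehand.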
D2 antagonist: antagonists of human D2 dopamine receptor; P14416; HEK293 TREx D2 cells, calcium flux, dopamine EC80; inhibition, % at 10 µM; 340,000 tested, 2% active; AID 485344; in the data active means inhibition above about 30%; inactive means below that, where a call was filed; further: 0% is about no effect
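Tetracycline-induced HEK293 TREx cells expressing D2 receptor forced-coupled to calcium signalling, loaded with no-wash calcium dye. Compounds added and calcium flux read 180 s, then dopamine added at EC80 and read a further 180 s.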
D2 PAM-1: positive allosteric modulators of human D2 dopamine receptor; AID 485347; 340,000 tested, 0.34% active; P14416; HEK293 T-REx D2, calcium flux, EC20 dopamine potentiation; potentiation, % at 10 µM;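 active means potentiation over 3 SD above the plate norm, cut at about 30% in these data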; further: 0% is about no effect
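Cells plated with tetracycline inducer and held overnight at 30 C; calcium dye loaded 30–90 min at room temperature; baseline taken, compound added and read 180 s; EC20 dopamine then added and read 180 s.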
D2 PAM-2: human D2 receptor positive allosteric modulation | DiscoveRx D2 beta-arrestin cells, luminescence, 90 min; 100% = 57 uM dopamine signal | potentiation, % (concentration not given with the values) | 360,000 tested, 0.23% active | AID 624464; in the data active means potentiation above about 50%; inconclusive means mostly about 30% to 49%
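PathHunter D2 cells, attached overnight at 37 deg C, received compound in DMSO plus dopamine at EC20 (50 nM final) for 90 min at 37 deg C. Beta-arrestin recruitment was read as luminescence after 1 h with detection reagent at ambient temperature.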
D2 ag-2: human D2 receptor agonism in beta-arrestin assay; activation, % (no concentration beside the values); P14416; AID 624465; DiscoveRx PathHunter D2 beta-arrestin, luminescence, 90 min; 100% = 57 uM dopamine signal; 360,000 tested, 0.084% active; in the data active means activation above about 40%; inconclusive means between about 15% and that limit
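DiscoveRx PathHunter D2 beta-arrestin cells (2,100/well) attached overnight, then compound-stimulated 90 min at 37 C in HBSS/10 mM HEPES/0.1% Tween-20 buffer; beta-galactosidase complementation read by luminescence after 1 h at ambient temperature. Dopamine 57 uM final (EC100) as control.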
* = called active by the depositor; u = inconclusive; x = not tested or not shown; ! = not confirmed by another sample.

SMILES	D2 ag-1	D2 antagonist	D2 PAM-1	D2 PAM-2	D2 ag-2
Cc1ccc(NC(=O)c2c(C)oc3c2C2=NCCN2C=N3)cc1F	-0.4	x	-6.0	x	x
Cc1ccc(Cl)cc1NC(=O)Cn1c(=O)n(CCCS(=O)(=O)C2CCCCC2)c(=O)c2ccccc21	-0.3	x	-5.8	x	x
Cc1ccc(S(=O)(=O)N(C)C)cc1NC(=S)N1CCCCC1CO (configuration not stated)	0.0	39.0*	-18.3	-9.2	-3.1
CN1C(=O)c2ccc(NC(=O)c3c(C(=O)O)cccc3[N+](=O)[O-])cc2C1=O	0.0	33.9*	16.8	-11.0	-5.3
c1csc(CNc2nc(NCC3CCCCC3)c3sccc3n2)c1	x	x	x	-13.0	-3.3
Cc1cccc(Cc2c(C)nc3c(-c4ccccc4)c(C)[nH]n3c2=O)c1	-0.6	x	x	x	x
O=c1c2c([N+](=O)[O-])cc([N+](=O)[O-])cc2sn1-c1ccc(Br)cc1	0.6	7.0	-1.9	60.6*	10.7
CCOC(=O)c1ccc(NC(=O)CSc2nnc(C3CC3)n2C)cc1	-0.2	-11.0	11.1	-10.8	-3.5
CCC(=O)Oc1ccc2c(=O)c(-c3ccc4ccccc4n3)c(CC)oc2c1C	-0.7	-8.0	-1.7	1.6	0.2
CCC(CO)Oc1cc(NCc2ccccc2)c2ncn(C(C)C)c2c1 (configuration not stated)	x	x	x	-16.2	6.4
O=C(CC1NCCN(Cc2ccccc2)C1=O)Nc1ccc(Cl)cc1 (configuration not stated)	-2.1	-4.2	0.6	-5.6	-3.5
CCOC(=O)c1c(CN2CCCCC2)n(C)c2cc(Br)c(O)c(CN(C)C)c12	0.4	60.5*	-32.9	-5.9	-5.3
CC1CCN(CCOc2ccc(Cl)c(Cl)c2)CC1	6.3	83.6*	-25.9	-13.6	-3.8
CCOC(=O)c1ccccc1NC(=O)NCc1cccn1Cc1ccc(F)cc1	x	x	1.5	x	x
CC1(C(=O)NNC(=O)c2cccc([N+](=O)[O-])c2)CC1(Br)Br (configuration not stated)	0.2	1.7	-3.9	-3.7	1.9
C=C(C)c1cccc(C(C)(C)NC(=O)N2CCN(c3ccccn3)CC2)c1	4.6	31.2*	-4.1	-2.6	1.3
CCC1(C)COC(C)(CC(=O)NNC(=O)Nc2ccccc2)OC1 (configuration not stated)	x	x	x	-4.0	-1.0
COc1ccc2[nH]cc(CCNC(=O)/C=C/[C@H]3O[C@@H](n4cc(C)c(=O)[nH]c4=O)C[C@@H]3O)c2c1	x	x	x	-2.0	2.1
CCOC(=O)c1c(CSc2ccccc2)n(C)c2cc(Br)c(O)c(CN(C)C)c12	-0.7	-5.8	-3.0	-4.4	0.7
CCC(C)NCCCOc1cc(Cl)ccc1Cl (configuration not stated)	0.5	80.0*	-23.0	-38.2	-2.7
Cc1ccc2nc3c(cc(C#N)c(=O)n3-c3nnc(SCc4ccccc4Cl)s3)c(=O)n2c1	1.6	x	-1.0	x	x
COc1cc(Nc2cc(C)nc3ncnn23)cc(OC)c1OC	-0.2	31.9*	-22.2	0.0	1.2
CC(=O)c1ccccc1OCC(O)CN1CCN(CCN2C(=O)c3cccc4cccc(c34)C2=O)CC1 (configuration not stated)	-1.7	36.3*	-23.0	-15.1	-2.1
COC(=O)c1cc2c(ccn2-c2ccc(F)cc2)n1Cc1ccc(C#N)cc1	6.0	-5.4	1.1	-4.9	-3.4
O=C(CCc1cccc(Cl)c1)NC1CCCN(Cc2ccccc2F)C1 (configuration not stated)	0.3	-10.7	-7.7	-7.5	-2.5
SMILES	D2 ag-1	D2 antagonist	D2 PAM-1	D2 PAM-2	D2 ag-2
CCn1ccnc1CNC(=O)c1ccc2oc(CCCc3ccccc3)nc2c1	1.1	-29.4	-13.0	-23.4	-2.5
CC(=O)Nc1ccc(NC(=O)CSc2nnc(NC(=O)Cc3ccc(F)cc3)s2)cc1	0.0	34.0*	-21.3	-5.6	-1.7
C[C@@H]1CCCCO[C@H](CN(C)C(=O)Nc2ccc(F)cc2)[C@@H](C)CN([C@H](C)CO)C(=O)c2cc(N(C)C)ccc2O1	x	x	x	5.3	-8.4
CCc1nc2ccc(C(=O)NCCN3CCOCC3)cn2c1N(C=O)Cc1ccc(OC)cc1	x	x	x	-15.6	-6.9
O=C(NC1CCN(Cc2ccccc2)CC1)c1cccc(Br)c1	-0.1	98.3*	-26.3	-13.1	-1.4
Cc1ccc2oc(-c3cccc(NC(=O)c4ccc(N5CCC(C)CC5)c([N+](=O)[O-])c4)c3)nc2c1	-1.2	x	9.7	x	x
O=C1c2ccccc2NC2CCCCCN12 (configuration not stated)	-1.0	-0.3	30.1*	-15.7	1.0
CC(=O)c1c(N2CCCCC2)nc(=S)n(Cc2ccccc2)c1C	-0.8	-29.5	4.7	7.6	-0.3
C=CCn1c(=O)[nH]c2cc(C(=O)N3CC=C(c4ccccc4)CC3)ccc2c1=O	-1.2	36.0*	5.7	10.9	-1.5
Cc1nn(C)c(Sc2ccccc2N)c1[N+](=O)[O-]	0.1	-8.8	1.1	0.6	44.5*
CCOCCCNCc1ccc(OC)c(OC)c1	-0.7	36.2*	-5.6	-13.2	-1.0
COc1ccc(CCNC(=O)CCn2c(=O)[nH]c3cc(OC)c(OC)cc3c2=O)cc1OC	0.2	13.0	-4.2	16.9	-0.9
COCc1nnc(NC(=O)c2ccc(S(=O)(=O)N3CCCCCC3)cc2)o1	0.5	7.1	31.9*	-2.2	0.1
Brc1cccc(-c2cnn3c(-c4ccccc4)cc(-c4ccccc4)nc23)c1	0.8	x	-2.3	x	x
O=C(C1CCC1)N1CCc2cc(S(=O)(=O)NCCN3CCN(c4ccccc4F)CC3)ccc21	67.8*	52.7*	-18.2	-4.0	u
CS(=O)(=O)N(CC(=O)NCc1ccccc1)C1CCCCC1	-0.3	36.9*	-7.8	-2.6	-4.0
CCOc1ccc(-c2nonc2NC(=O)c2oc3cc(C)ccc3c2C)cc1	-0.5	x	4.2	x	x
CC(C)CC(=O)Nc1ccccc1N1CCN(C(=O)c2ccccc2)CC1	-0.2	22.8	19.8	62.3*	3.5
CC(SC1=Nc2ccccc2C2CC=NN12)C(=O)NC1(C#N)CCCCC1 (configuration not stated)	44.2*	5.3	-28.9	-27.4	-8.5
O=C(NCc1ccccc1)C(=O)Nc1c2c(nn1-c1ccccc1)CSC2	0.5	x	x	x	x
CC/C(=N/Nc1ccc(Cl)cc1)c1cnnc(SC)n1	0.0	33.6*	6.1	-9.2	-2.0
C=CCc1ccc(OCC(O)CN2CCN(c3ccccc3OC)CC2)c(OC)c1 (configuration not stated)	-0.5	7.3	6.9	-12.0	5.3
COc1ccc(Cl)cc1NC(=O)CSc1nc2c([nH]c3ccccc32)c(=O)n1-c1ccccc1	0.9	x	1.7	x	x
CC(=O)Nc1ccccc1-c1nc2ccccc2n(C(C)C(=O)Nc2cccc(C)c2C)c1=O (configuration not stated)	-1.6	x	6.7	x	x
COc1ccccc1Nc1nn2c(=O)c3ccc(C(=O)N4CCCC(C)C4)cc3nc2s1 (configuration not stated)	-1.0	-42.2	36.9*!	-11.1	-5.8
Cc1ccc(S(=O)(=O)Nc2ccc(N3CCN(C)CC3)nc2)cc1	-0.8	4.1	-14.4	-21.0	-6.9
CC(=O)Nc1ccc(S(=O)(=O)N2CCN(Cc3csc(C)n3)CC2)cc1	0.2	-7.4	9.1	53.2*	-4.6
